ROMK mod: modulators of human ROMK potassium channel. P48048. Tet-inducible ROMK, thallium flux fluorescence; actives lie on both sides. B-score at 10 µM. 2% of 130,000 active. AID 1918;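 active = signal ratio slope over the read window, or its plate-corrected B-score, at least 3 SD from the plate mean, either direction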;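 note: B-score of the F/F0 ratio slope over 7 to 12 s after thallium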
Target sequence (P48048 whole entry, looked up): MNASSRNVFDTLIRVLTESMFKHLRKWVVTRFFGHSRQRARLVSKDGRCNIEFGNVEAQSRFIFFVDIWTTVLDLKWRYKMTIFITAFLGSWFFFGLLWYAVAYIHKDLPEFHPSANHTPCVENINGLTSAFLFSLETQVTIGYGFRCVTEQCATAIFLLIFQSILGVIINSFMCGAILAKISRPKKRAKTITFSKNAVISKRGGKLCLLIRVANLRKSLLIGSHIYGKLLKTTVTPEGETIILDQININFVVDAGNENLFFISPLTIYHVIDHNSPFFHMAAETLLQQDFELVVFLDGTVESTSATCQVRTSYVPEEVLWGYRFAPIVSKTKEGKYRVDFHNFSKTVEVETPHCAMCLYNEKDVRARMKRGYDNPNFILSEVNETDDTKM
Insulin prom inh: TRM-6 insulin promoter activity inhibition; TRM-6 cells (human fetal islet line), insulin promoter-eGFP reporter, imaging; reporter expression induced with tamoxifen; 0.9% of 130,000 active; inhibition, % at 2 µM; AID 1273;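 active = inhibition above the mean plus 3 SD, with well images judged a real hit on visual review, cut at about 60% in these data, passing the limit was not always enough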
Lmaj promast: Leishmania major promastigote growth inhibition. Leishmania major promastigotes, resazurin fluorescence viability. inhibition, % at 10 µM. 9% of 200,000 active. AID 1063; in the data active = inhibition above about 50%;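 note: promastigotes grown with compound for 44 hours at 28 °C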
Insulin prom up: MIN6 insulin promoter up-regulation; AID 1625; z-score at 5 µM; MIN6 insulin promoter-GFP reporter, high-content imaging; active compounds read high; 0.3% of 190,000 active;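 active = z-score above 3 at 5 µM with at least 500 cells counted in the well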
WT yeast gro inh: growth inhibition of WT yeast, mitochondrial fusion screen; inhibition, % at 10 µM; 2.1% of 190,000 active; mitochondrial fusion phenotypic screen, WT strain; in the data active = inhibition above about 58%; tested in S. cerevisiae
Cl transport mod: KCC2 (human) Cl- transport modulation; Q9H2X9; KCC2 cells, thallium flux FluoZin-2 fluorescence; B-score of Tl+ flux slope (higher = more flux/activation; lower = inhibition) at 10 µM; 2.2% of 190,000 active;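 active = thallium flux slope and its plate-corrected score both differing from the plate sample mean at a set confidence after two filtering rounds, in either direction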;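 note: slope of fluorescence scaled to starting intensity during 10 to 20 s after thallium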
Each line names hits and unclear results; the compound was inactive in the other large screens. Only some compounds are listed: those with a hit (about 12% of all), similar ones and a draw of the others.

C/C(=N\NC(=O)c1c(Cl)c(C)nn1C)c1cccc(NC(=O)COc2ccccc2)c1	ROMK mod 4.1 (no result: Insulin prom inh)
COc1ccc(C(C)=O)cc1CSc1nnc(Nc2ccc(C)cc2C)s1	WT yeast gro inh 61 (no result: ROMK mod, Insulin prom inh)
Fc1ccc(NC(=S)N/N=C/c2ccc(F)c(F)c2)c(F)c1	Cl transport mod 20
CCC(C)n1ncn(-c2ccc(N3CCN(c4ccc(OCC5COC(Cn6cncn6)(c6ccc(Cl)cc6Cl)O5)cc4)CC3)cc2)c1=O (stereo not drawn)	none (no result: ROMK mod, Insulin prom inh, Lmaj promast)
CC(C)N(Cc1ccccc1)C(=O)CSc1nccn1C	none
COc1cc(S(=O)(=O)N2CCOCC2)ccc1NC(=O)COC(=O)C12CC3CC(CC(C3)C1)C2	Insulin prom up 3.9 (no result: ROMK mod)
CC(=O)Nc1ccc(NC(=O)C(C)OC(=O)/C=C/c2cccs2)cc1 (stereo not drawn)	none
COc1ccc(C(=O)N(c2ccc(OC)cc2)S(=O)(=O)c2cccs2)cc1	Lmaj promast 76.5, WT yeast gro inh 73.7
Cc1nc(CNS(=O)(=O)c2cc(C)c(C)cc2C)cs1	none
CC1CN(CCCCOc2ccc(F)cc2)CC(C)O1 (stereo not drawn)	Lmaj promast 85 (no result: Insulin prom inh)
O=C(c1ccccc1)c1ccc(OCC(O)CN2CCN(Cc3ccccc3)CC2)cc1 (stereo not drawn)	Lmaj promast 96 (no result: ROMK mod)
O=C(c1ccc(-c2ccc(Cl)cc2Cl)o1)N1CCOCC1	none (no result: Insulin prom inh)
C(=N\N1CCN(C2c3ccccc3-c3ccccc32)CC1)/c1ccncc1	WT yeast gro inh 68.1 (no result: ROMK mod, Insulin prom up, Cl transport mod)
Cc1ccc(N/C(N)=N/c2nc(C)cc(N3CCCCC3)n2)c(C)c1	Lmaj promast 100.4 (no result: Insulin prom inh)
CN1CCN(Cc2c(O)ccc3c(-c4ccccc4)cc(=O)oc23)CC1	Lmaj promast 80 (no result: Insulin prom inh)
Cc1c(Cl)cccc1-n1c(SCC(=O)N(C)Cc2ccccc2)nnc1-c1ccncc1	none (no result: ROMK mod)
Cc1ccc(-c2csc(NC(=S)NC(=O)c3cccs3)n2)cc1	none
Cc1c(NC(=O)c2cnn3cccnc23)c(=O)n(-c2ccccc2)n1C	Insulin prom inh 75 (no result: ROMK mod)
CC(C)=CCc1c2c(c3occ(-c4ccc(O)cc4)c(=O)c3c1O)C=CC(C)(C)O2	none (no result: Insulin prom inh)
CCOC(=O)c1cc(CC)sc1/N=C/c1c(O)ccc2ccccc12	Lmaj promast 63.5
CN(C(=O)CSc1ncnc2scc(-c3ccccc3)c12)C1CCS(=O)(=O)C1 (stereo not drawn)	none
CCCCNC(=O)CSc1nc2ccccc2n1S(=O)(=O)c1ccc(Br)cc1	none
O=C(Nc1nc(=S)ss1)c1c(F)cccc1F	WT yeast gro inh 78.8 (no result: ROMK mod, Insulin prom up)
CC1=NN(C(N)=S)C(=O)C1N=Nc1ccc(O)cc1 (stereo not drawn)	Lmaj promast 58 (no result: ROMK mod, Insulin prom inh, Cl transport mod)
CCOC(=O)c1[nH]c2ccccc2c1NC(=S)Nc1cc(C)ccc1C	Insulin prom inh 76
CCCCOCCCNC(=S)Nc1ccc(S(=O)(=O)N2CCOCC2)cc1	none (no result: ROMK mod, Insulin prom inh, Lmaj promast, WT yeast gro inh)
CN(C)CCCNS(=O)(=O)c1ccc(Oc2ncc(C(F)(F)F)cc2Cl)cc1	Lmaj promast 95 (no result: ROMK mod, Cl transport mod)
O=C(CSc1n[nH]c(-c2ccc(S(=O)(=O)NC3CCCCC3)cc2)n1)N1CCCC1	none (no result: ROMK mod)
CCC(=O)n1nc(-c2ccc(OC)cc2)nc1SC	Insulin prom inh 89 (no result: ROMK mod, Insulin prom up)
NC(=S)Cc1ccccc1Cl	none (no result: ROMK mod, Insulin prom inh, Lmaj promast, WT yeast gro inh)
COc1cccc(/C=N/N2CCN(c3ccncc3S(=O)(=O)N3CCCCC3)CC2)c1	Lmaj promast 99 (no result: Cl transport mod)
c1ccc(Cc2nn[nH]n2)cc1	none (no result: Insulin prom inh)
CCOC(=O)C1=C(C)NC(C)=C(C(=O)OCC)C1c1cccs1	none (no result: ROMK mod, Insulin prom up)
CCOc1ccc(N2C(=O)/C(=C/c3cc(OC)c(OC)c(OC)c3)N(CC(=O)OC)C2=S)cc1	Lmaj promast 100 (no result: ROMK mod)
Cc1cccc(C(C)C)c1NC(=O)CN(C)Cc1cccc(F)c1	Lmaj promast 72
CCCC/S(CC1CC1(Cl)Cl)=N\S(=O)(=O)c1ccc(C)cc1 (stereo not drawn)	none (no result: Insulin prom up, Cl transport mod)
CNCc1ccccc1OCC(=O)Nc1ccccc1	none (no result: ROMK mod, Insulin prom up, Cl transport mod)
COC(CN(C(=O)CCl)C(C(=O)NC1CCCCC1)c1ccccc1C)OC (stereo not drawn)	Lmaj promast 68 (no result: Insulin prom inh, Insulin prom up)
COc1ccc(-c2nc3c(c(=O)[nH]c(=O)n3Cc3ccccc3)n2Cc2ccccc2)cc1	Lmaj promast 99
CC(=O)[C@H]1CC[C@H]2[C@@H]3C[C@H](C)C4=CC(=O)CC[C@]4(C)[C@H]3[C@@H](O)C[C@]12C	none (no result: ROMK mod, Insulin prom up)
COc1ccccc1NS(=O)(=O)c1cccc(NC(=O)c2nc3nc(C)cc(C)n3n2)c1	Lmaj promast 71.9
COCCSc1ccccc1C(=O)Nc1cc([N+](=O)[O-])ccc1OC	none
NC(=O)[C@H]1CC2(CC(c3cccc(NC(=O)COc4ccc(Cl)cc4)c3)=NO2)CN1C(=O)C(c1ccccc1)c1ccccc1 (stereo partly drawn)	none (no result: ROMK mod, Insulin prom inh, Lmaj promast, WT yeast gro inh)
O=C(COc1ccccc1)NNc1c2ccccc2nc2ccccc12	none (no result: ROMK mod)
Clc1ccccc1-c1nn2c(Cn3cnc4ccccc43)nnc2s1	none (no result: ROMK mod)
O=C(c1cnc(-c2ccc(Cl)cc2)s1)c1ccc(Cl)cc1Cl	WT yeast gro inh 73.1 (no result: ROMK mod, Insulin prom up)
N=C(N)n1c(N)nc2ccccc2c1=O	none (no result: ROMK mod, Insulin prom inh, Lmaj promast, WT yeast gro inh)
